Here are results for 69 compounds from ChEMBL document CHEMBL4513216, “Probing the Open Global Health Chemical Diversity Library for Multistage-Active Starting Points for Next-Generation Antimalarials” (ACS Infect Dis, 2020).

Among all 65,000 compounds or so, about 2,100 (3.2%) showed an effect of 50% or more. The median lay at about -52%. This is one part of a sample in which strong results are shown more often than they occur.

In the experiment the test system is Plasmodium falciparum. Description: Screen against P. falciparum Asexual Blood Stage (ABS), at 5uM. Type of experiment: functional, Dd2. To be noted: tested at 5 uM.
As to `COc1c(CNC2(c3noc(C)n3)CCC2)c(C)nn1C`, the INHIBITION is reported as -55.5%. As for `COc1cc2nc(NCc3cc(C)on3)nc(N)c2cc1OC`, the INHIBITION came out at 61.4%. The figure for `CCc1noc(C2CCCCN2C(=O)c2nnc3ccccc3n2)n1` (centres undefined) is 65.5%. `CNC(=O)c1cn2cc(-c3cccc(Cl)c3)n(CC=C(C)C)c(=O)c2n1`: the INHIBITION was found to be 56.6%. As for `COC1CCN(CCNC(=O)NC(C)c2ccc(F)c(F)c2)CC1` (centres undefined), the INHIBITION is 45.9%. The figure for `COc1ccc(OCc2sc(C3(O)CCCNCC3)nc2C)cc1` (centres undefined) is 14.8%; for `CN1CCO[C@@H]2CN(S(=O)(=O)c3ccc(F)cc3)CC[C@@H]2C1` it is 62.7%. In the case of `COc1c(CNC2CCSc3ccc(F)cc32)c(C)nn1C` (centres undefined), the INHIBITION worked out at -115%. Under `CN(C)C(=O)CN1C[C@H]2CC[C@@H](C1)N(Cc1cccc(Cl)c1Cl)C2` stands 30.9%; under `Cc1cc2c(cc1NC(=O)NC(C)(C)C)OCO2`, -23.5%; under `Fc1cccc(CN2C[C@@H]3COC[C@]3(COCc3ccncc3)C2)c1`, -28.5%. Under `Cc1c(Cl)c(CN2CCCC2Cn2cncn2)nc2ccccc12` (centres undefined) stands 16.2%.

Regarding `Cn1cc(C2CCCN2C(=O)CCCc2ccccn2)cn1` (centres undefined), the INHIBITION is -94.3%. As to `CCCc1cc(C(=O)NC(COC)c2ccnn2C)no1` (centres undefined), the INHIBITION was 4.52%. `Cc1ccc(S(=O)(=O)N2CC[C@@H](O)C2)c(F)c1`: the INHIBITION came to -13.3%.

As for `Cc1nc(N)ncc1C(=O)N1CCCC(CCc2ccc(F)cc2)C1` (centres undefined), the INHIBITION was 38%. The figure for `CCC(CC)C(=O)NCC1(NC(C)c2ccccc2)CCOCC1` (centres undefined) is -6.09%. On to `CC(C)Oc1cc(N2C[C@H](C3CC3)[C@@H](N)C2)nc(N)n1`, for which the INHIBITION is recorded as -211%. For the compound `CC(NC(=O)N1CCN(c2cccs2)CC1)c1ccncc1` (centres undefined), the INHIBITION is given as -28.9%. As to `Cc1ccc(-n2cccn2)cc1S(=O)(=O)N1C[C@H]2CC[C@@H](C1)N(C)C2`, the INHIBITION came out at 63.6%. `CNCC(=O)N1CCCC(c2nccnc2Oc2cccc(F)c2)C1` (centres undefined): the INHIBITION was found to be 55.4%. With `COc1ccc2c(c1)C(=O)NC1(CC2)CCN(Cc2cccnc2)C1` (centres undefined), the INHIBITION worked out at -50.6%. Consider `O=C(NCc1ccc2c(c1)CCCO2)c1ccc(C2CCNC2)cc1` (centres undefined), for which the INHIBITION was -95.6%. In the case of `CN1CCO[C@@H]2CN(S(=O)(=O)c3ccccc3F)CC[C@@H]2C1`, the INHIBITION came out at 50.3%. Under `O=C([C@H]1CCCO1)N1CCCC2(COCCN(c3ccccc3)C2)C1` (some centres undefined) stands 25.2%; under `Cc1cc(-c2nn(C)c(Cl)c2CN2CCOCC(O)C2)no1` (centres undefined), -22.3%.

On to `CC(C)Cc1cc(CN2C[C@@H]3CC[C@H]2CN(Cc2cscn2)C3)n[nH]1`, for which the INHIBITION is listed as 66.6%.

Consider `c1ccc2c(c1)CCN(c1ncnc3sc4c(c13)CCNC4)C2`, for which the INHIBITION is recorded as -28.5%. The figure for `COc1ccc(C[C@H]2CN(c3nnc(C)s3)CC[C@H]2OC)cc1` is -2.98%. As for `COCC(=O)N1CCC2(COCc3cnc(N4CCOCC4)nc32)C1` (centres undefined), the INHIBITION is given as -38%. Regarding `Cc1ccc(N2CCCC(NCc3ccc(C)s3)C2)nn1` (centres undefined), the INHIBITION is on record as -34.1%. Regarding `CN1[C@H](Cn2cncn2)C[C@@H]2CN(Cc3ccsc3)CC[C@@H]21`, the INHIBITION is reported as 38.2%.

Consider `CN1CCCCC1C(=O)N1CCN(c2ccccc2C#N)CC1` (centres undefined), for which the INHIBITION is reported as 11.5%. Under `CC(C)N1CCC(C(=O)N2CCCN(c3ccccc3)CC2)CC1` stands -38.1%; under `CC(Cn1cccn1)NCc1ccc(OCc2ccncc2)cc1` (centres undefined), -96.3%. As for `CN1Cc2nc[nH]c2C[C@H]1C(=O)NC1CCCCC1`, the INHIBITION is 53%. For `CC(C)(C)c1ccc(-n2ncc3c2CCCC3N)cc1` (centres undefined), the INHIBITION is recorded as 31.8%.

Consider `CN1CCOC(CNCc2ccc(OCc3ccccn3)cc2)C1` (centres undefined), for which the INHIBITION turned out to be -15.8%.

Consider `CN(Cc1ccc(F)cc1)C(=O)c1ccoc1CN1CCNC(=O)C1`, for which the INHIBITION is listed as -169%. `Oc1cccc(-c2cc(C3CCN(Cc4cncnc4)C3)ccn2)c1` (centres undefined): the INHIBITION is on record as -15.3%. Under `O=C(C(CNCc1ccccn1)c1ccccc1)N1CCOCC1` (centres undefined) stands -29.2%; under `Cc1ccc(CN2CCN(C3CSCCSC3)CC2CCO)o1` (centres undefined), -73.5%.

In the case of `Cc1ccc(C(=O)NCCCNS(C)(=O)=O)cc1-n1cccc1`, the INHIBITION is reported as -137%. `CN(C)CCOCc1nnc2n1CCN(Cc1ccc(F)cc1)CC2`: the INHIBITION worked out at -137%. As for `CN(Cc1cnn(C)c1)C1CCCN(Cc2noc(C3CC3)n2)C1` (centres undefined), the INHIBITION is on record as -39.7%. With `CCc1cnc(CN(C(C)=O)C2CCN(Cc3nccn3C)C2)o1` (centres undefined), the INHIBITION is 51.5%. In the case of `Cc1ncsc1CN1CC[C@H](O)[C@@H](n2cnc3c(N)ncnc32)CC1`, the INHIBITION was -98.6%. Regarding `Cc1ccnc(N2CCC(OCCN3CCCCC3)C2)n1` (centres undefined), the INHIBITION is recorded as -83.8%. As for `CN(Cc1ccco1)C[C@H]1OC[C@@H]2CCN(Cc3ccsc3)C[C@@H]21`, the INHIBITION was 67.3%. For `CN(C)C(C(=O)NCC1(N(C)C)CCOCC1)c1ccccc1F` (centres undefined), the INHIBITION is given as -6.85%.

For the compound `O=C1NCCCC12CCN(Cc1ccc(-c3ccccc3)s1)C2` (centres undefined), the INHIBITION is listed as -138%. Consider `CCN1CCN2CCCN(S(=O)(=O)c3ccc(C)cc3C)C2C1=O` (centres undefined), for which the INHIBITION is on record as 64.3%. The figure for `CC(C)c1cc(C(=O)NCCc2nc3c(s2)CCC3)n(C)n1` is -63.4%; for `Cc1ccc(CN2CC[C@@H](O)[C@@H]2Cc2ccccc2)o1` it is 51.6%. On to `CCN(Cc1nc(COC)no1)C(=O)CCn1c(C)cc2ccccc21`, for which the INHIBITION is recorded as 10%. Regarding `Cc1cc(=O)n2nc(Oc3ccc(F)c(F)c3)sc2n1`, the INHIBITION is recorded as -13.2%. In the case of `COc1cc2c(cc1CNC(=O)C(C)n1ccnc1C(C)C)OCCO2` (centres undefined), the INHIBITION came to 11.4%. As for `Cc1cc(C)n(CC(C)NCCn2nc(C)c(Cl)c2C)n1` (centres undefined), the INHIBITION is reported as -48.1%.

For the compound `c1ccc(CCN2CCCC(Cn3ccnc3)C2)cc1` (centres undefined), the INHIBITION turned out to be 64.5%. Take `CCc1nccn1CC(=O)Nc1cccc(N2CCCC2)c1`: the INHIBITION was -50.9%. On to `Cc1ccccc1CN1CCN(C(=O)c2ccn(C(C)(C)C)c2)CC1`, for which the INHIBITION is listed as 2.14%. As to `Cc1ncc(C(=O)N2CCCC2(C)C(=O)N2CCOCC2)c(C)n1` (centres undefined), the INHIBITION is -32.2%. Take `Cc1cccc(CNC2CCCc3c2cnn3Cc2ccccc2)c1` (centres undefined): the INHIBITION amounted to 65.9%. Under `O=C(CC1C=CCC1)Nc1ncn(CC(=O)N2CCCCCC2)n1` (centres undefined) stands 23.2%.

As to `Cc1c(C)n(Cc2ccncc2)c2nc3c(c(N)c12)CCCCC3`, the INHIBITION is reported as 21%.

Consider `COc1ccc2c(c1)C(=O)NC1(CC2)CCN(Cc2ccncc2)C1` (centres undefined), for which the INHIBITION was -28.2%. Regarding `N#Cc1ccc(CNCCc2cc(F)cc3c2OCOC3)cc1`, the INHIBITION came out at -105%. The figure for `CCN1CCn2c(C)cnc2C12CCN(C(=O)C(C)C)CC2` is -51.6%; for `Cc1nc(NC(=O)NCc2cccnc2NCCN(C)C)sc1C` it is -8.39%.
